Shown are actives, neighbours in structure and some others; about 15% of the full set was active somewhere.
ALOX12 inh – blocks human arachidonate 12S-lipoxygenase; P18054; purified 12hLO, xylenol orange hydroperoxide absorbance; Potency, µM (titrated, usually from 108 µM), for the others: top-dose activity change, negative = inhibition, usual class: inhibitors; hit rate 1.1% among 580,000; AID 1671190
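Purified human 12hLO (150 nM final) in 25 mM Hepes, 0.01% Triton X-100, pH 7.0 was preincubated 15 min at room temperature with compound. Then 40 uM arachidonic acid was added, 30 min. Hydroperoxide was read by Fe-XO absorbance ratio 573/405 nm.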
DT40 TDP1 CPT – growth inhibition of DT40 Tdp1-/-;hTDP1 cells with camptothecin (screen for TDP1 inhibitors); chicken DT40 Tdp1-/-;hTDP1 cells + 20 nM CPT, ATP luminescence, 48 h; Potency, µM (highest dose often 46.2 µM), for the others: at the top dose activity change, negative = growth inhibition, actives largely listed as inhibitors; hit rate 12% among 420,000; AID 686979; also: nearly all actives have a fitted effect of over 55% in size
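Cell growth measured by CellTiter-Glo luminescence after a minimum 48 h, 37 C compound exposure with 20 nM CPT in Tdp1-knockout DT40 cells stably expressing hTDP1, seeded 400/well; qHTS titration format.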
Gal4-VP16 FLuc – Gal4-VP16 reporter inhibition counter-screen; Potency, µM (series often up to 53.6 µM), inactives show at the top dose activity, negative = inhibition, hits mostly inhibitors; AID 2546; Drosophila S2 Gal4-VP16 UAS-luciferase, luminescence, 20 h; hit rate 3.5% among 310,000;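 also: Gal4-VP16 expression switched on by copper sulfate through the metallothionein promoter; nearly all actives have a fitted effect of over 50% in size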
DT40 TDP1 no CPT – qHTS for Inhibitors of human tyrosyl-DNA phosphodiesterase 1 (TDP1): qHTS in cells in absence of CPT | DT40 Tdp1-/- hTDP1 cells, no CPT, ATP luminescence, 48 h | Potency, µM (doses to about 46.2 µM), for the others: at the top dose activity change, negative = growth inhibition, hits mostly inhibitors | hit rate 15% among 420,000; also: nearly all actives have a fitted effect of over 55% in size
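No-CPT arm: Tdp1-/-;hTDP1 DT40 cells (400/well) plus compounds, incubated ≥48 hr at 37 °C. Readout CellTiter-Glo luminescence.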
RORgamma inh – inhibitors of mouse ROR gamma transcriptional activity; P51450; Potency, µM (top dose mostly 53.6 µM), without a hit: at the highest dose activity change, negative = inhibition, hits mostly inhibitors; hit rate 5.4% among 310,000; Drosophila S2 Gal4-RORgamma UAS-luciferase reporter, 20 h; also: nearly all actives have a fitted effect of over 60% in size
Target sequence (P51450 whole entry, looked up, the tested form may be a part): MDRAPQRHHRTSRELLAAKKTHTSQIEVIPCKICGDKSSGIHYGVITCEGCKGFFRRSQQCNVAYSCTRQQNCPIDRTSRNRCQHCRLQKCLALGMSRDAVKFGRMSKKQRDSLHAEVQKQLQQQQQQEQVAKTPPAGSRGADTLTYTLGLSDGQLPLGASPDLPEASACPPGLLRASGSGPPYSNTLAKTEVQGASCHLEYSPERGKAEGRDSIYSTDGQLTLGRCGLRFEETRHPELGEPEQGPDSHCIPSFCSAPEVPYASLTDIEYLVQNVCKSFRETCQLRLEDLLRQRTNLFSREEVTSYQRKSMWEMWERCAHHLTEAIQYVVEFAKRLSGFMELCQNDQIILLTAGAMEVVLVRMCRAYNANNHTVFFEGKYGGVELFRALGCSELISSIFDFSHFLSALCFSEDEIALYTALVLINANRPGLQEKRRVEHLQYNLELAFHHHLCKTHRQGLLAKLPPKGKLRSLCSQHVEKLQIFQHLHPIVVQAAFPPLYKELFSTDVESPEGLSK
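Compounds are pin-transferred onto Drosophila Schneider cells expressing a copper-inducible Gal4–ROR gamma transactivation domain fusion. After 1 hr, copper sulfate is added to 700 uM final; luciferase is read 20 hr later.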
ELG1 repair inh – blocks ELG1-dependent DNA repair in HEK293T cells. hit rate 2.3% among 330,000. HEK293T ELG1-luciferase reporter, luminescence, 16 h; DNA damage induced by 5-fluorouridine. Potency, µM (doses to about 46.1 µM), inactives show top-dose activity change, negative = inhibition, most hits filed as inhibitors; also: nearly all actives have a fitted effect of over 55% in size
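Luminescence from the luciferase reporter, measured 30 min after ONE-Glo reagent at room temperature, was the read-out. Beforehand, 2,000 cells per well were exposed for 16 hr at 37 °C to 5-fluorouridine together with compound or vehicle.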
Numbers without * were called inactive; i = inactive; ? = inconclusive; / = no result given; [ ] = another dose, or the depositor's remark. Calls follow the shape of the dose curve; as a rule, active = well fitted curve in the direction sought with a large enough effect; inconclusive = small, poorly fitted or top-dose-only effect, or another doubt; inactive = no such curve, though single readings can be large; an effect the other way counts as inactive or inconclusive. % is scaled to controls: 0 for no effect and ±100 for the full control effect; potency is read from the fitted curve at half-maximal effect.

SMILES	ALOX12 inh	DT40 TDP1 CPT	Gal4-VP16 FLuc	DT40 TDP1 no CPT	RORgamma inh	ELG1 repair inh
O=C(N/N=C/c1ccc(-c2cccc([N+](=O)[O-])c2)o1)c1cccs1	-9.6%	21.8%	?	-25.3%	10µM*	?
COCCn1c(C)cc(C(=O)CSc2nc(C)nc3sc4c(c23)CCC4)c1C	-24.2%	16.4µM*	/	20.6µM*	/	/
CC(=O)N1Cc2ccccc2CC2(CCCN(CC3CCCCC3)C2)C1 (configuration not stated)	6.7%[6.33 µM]	/	/	/	/	/
COc1cccc(/C=N/NC(=O)c2c(C)nc3ccc(Cl)cn23)c1OC	?	16.4µM*	-8.4%	?	?	-3.1%
O=C(COC(=O)c1ccc2c(c1)S(=O)(=O)c1ccccc1C2=O)NC1CC1	-4.7%	-11.8%	10.0%	-0.8%	1.5%	3.9%
O=C(CSc1nc2ccccc2s1)Nc1ccc(Cl)c(S(=O)(=O)N2CCOCC2)c1	-18.4%	23.1µM*	?	?	?	?
CC(C)CC(N)c1csc(Nc2cc(Oc3ccccc3)ncn2)n1 (configuration not stated)	?	23.1µM*	/	20.6µM*	/	/
COc1ccc(C(=O)NC(=S)N2CCN(c3ccc([N+](=O)[O-])cc3)CC2)cc1	-27.9%	?	0.891µM*	?	0.631µM*	-17.6%
CCCOc1ccc(NC(=O)C(C)Oc2ccccc2F)c2cccnc12 (configuration not stated)	42.8%	/	/	/	/	/
COc1ccccc1-n1cnc2sc(-c3ccccc3)cc2c1=O	-10.2%	?	-2.3%	11.6µM*	?	?
CCc1ccc(NC(=O)c2sc3nc4n(c(=O)c3c2C)CCC4)cc1	5.6%	-22.2%	-8.7%	-21.9%	?	?
COc1ccc(-c2oc3c(OC)c(OC)c(OC)c(O)c3c(=O)c2OC)cc1OC	33.2%	?	?	20.6µM*	11.2µM*	11.6µM*
C=CCn1c(C(C)(C)C)nc2ccccc21	1.3%	-16.4%	7.3%	-24.7%	-25.7%	0.2%
Nc1ncnc2c1ncn2C=C=CCO	i	/	/	/	/	/
Cc1ccc(CCNC(=O)c2ccc(CNS(=O)(=O)c3ccc(F)cc3)cc2)cc1	-17.5%	13µM*	/	6.51µM*	/	/
CN(CCO)c1cc(Sc2nc3ccccc3s2)c2nonc2c1[N+](=O)[O-]	?	2.06µM*	12.6µM*	1.84µM*	11.2µM*	16.4%
COc1ccccc1CCN1C(=S)NC(C)(C)CC1(C)O (configuration not stated)	?	?	5.62µM*	?	2.82µM*	?
CCOc1ccc(-n2c(C)c(C(C)=O)c3cc(OC(C)=O)ccc32)cc1	-2.2%	?	-14.5%	?	-17.9%	6.51µM*
Cc1ccc(S(=O)(=O)N2CCN(C(=O)c3cc4ccccc4oc3=O)CC2)cc1	-25.3%	/	/	/	/	/
CCn1c(SCC(=O)Nc2nnc(C)s2)nc2c(c1=O)SC(C)C2 (configuration not stated)	11.7%	-27.8%	3.8%	?	6.5%	-0.9%
CSC(C)C(=O)N(C)Cc1sccc1C (configuration not stated)	-3.0%	/	/	/	/	/
Cc1ccc(C(=O)Nc2ccccn2)cc1S(=O)(=O)N1CCOCC1	1.8%	0.8%	/	6.4%	/	15.1%
Fc1c(F)c(C(F)(F)F)c(F)c(F)c1N/N=C\c1cccs1	?	16.4µM*	-9.1%	18.4µM*	28.6%	-13.4%
CC(=O)[C@@H]1[C@@H](C(=O)c2ccccc2)[C@]2(C(=O)Nc3ccccc32)[C@H]2C=Cc3cc(F)ccc3N12	-0.6%	23.1µM*	?	18.4µM*	?	-0.1%
CCS/C(N)=N/N=C/c1cc(C)ccc1O	0.1%	0.581µM*	2µM*	0.82µM*	0.708µM*	?
SMILES	ALOX12 inh	DT40 TDP1 CPT	Gal4-VP16 FLuc	DT40 TDP1 no CPT	RORgamma inh	ELG1 repair inh
O=C(CCNC(=O)c1ccc(Cl)cc1)Nc1ccc(S(=O)(=O)N2CCOCC2)cc1	241.8%	?	/	-3.9%	/	11.7%
CC(C)COc1ccc(C(=O)Nc2ncn[nH]2)cc1	0.0%	10.2%	3.55µM*	-2.3%	2.82µM*	?
CCN(CC)CCC(c1ccc2c(c1)OCO2)c1c(O)cc(OC)cc1OC (configuration not stated)	-1.3%	20.6µM*	?	18.4µM*	?	0.0%
COc1ccc(-c2csc3nc(C)nc(N4CCCCC4)c23)cc1OC	0.3%	?	9.9%	14.6µM*	10µM*	?
CCN1C(=O)[C@H]2[C@@H](c3ccc(C)cc3)N[C@]3(CCCN(CC4CCCCC4)C3=O)[C@H]2C1=O	?	-12.6%	/	?	/	/
Cc1nn(C)cc1CN(C)C(=O)c1cc(-c2ccccc2)nc2ccc(Br)cc12	-15.7%	16.4µM*	4.1%	14.6µM*	-0.3%	?
COc1ccc(-c2ccc3c(c2)S(=O)(=O)c2cccc(C(=O)NCc4ccccc4Cl)c2C3=O)cc1OC	?	20.6µM*	/	14.6µM*	/	?
COC(=O)CCC(=O)OC1(C)C(=O)C2=CN(Cc3ccccc3)C(c3ccc(OC)cc3)=CC2=C(Br)C1=O (configuration not stated)	?	-15.3%	/	-3.2%	/	/
CCOC(=O)CSc1n[nH]c(=S)s1	?	-7.2%	-6.5%	0.2%	4.9%	?
CCN1CCCc2cc(CN(CCN3CCOCC3)C(=S)Nc3cccc(C)c3)ccc21	-0.7%	16.4µM*	-2.5%[10 µM]	?	6.31µM*	-10.3%
C[C@H](NC(=O)c1nc[nH]c1C(=O)N1CCN(C(=O)OC(C)(C)C)CC1)C(=O)OC(C)(C)C	-5.9%	7.1%	/	-8.8%	/	4.6%
O=C(N[C@H]1CCOC[C@H]1C1CCOCC1)c1ccc2c(c1)ncn2CCO	5.7%	/	/	/	/	/
O=C(Nc1ccc(F)c(F)c1)c1cc(S(=O)(=O)NC2CCCCCC2)ccc1F	?	20.6µM*	/	20.6µM*	/	/
COc1ccc(NC(=O)CSc2ncnc3c2cnn3CCc2ccccc2)cc1	142.1%	-28.0%	-4.5%	-24.1%	8.6%	-1.8%
C#Cc1cccc(NC(=O)c2ccc(Cl)cc2Cl)c1	4.4%	-12.3%	2.1%	29.1µM*	1.3%	?
CCOC(=O)c1c(NC(=O)CSc2ncnc3ccccc23)sc(C)c1C	-17.3%	?	2.3%	14.6µM*	-15.7%	11.6µM*
O=C(NC1CCN(c2cc(-c3ccc(Cl)cc3)[nH]n2)C1)c1ccc(Br)o1 (configuration not stated)	13.8%	/	/	/	/	/
COc1cc(NS(=O)(=O)c2ccc([N+](=O)[O-])cc2)c2ncccc2c1	/	/	0.891µM*	/	0.891µM*	/
CCCn1c(=O)c(-c2nc3ccccc3[nH]2)c(O)c2ccccc21	1.6%	14.3%	2µM*	?	0.501µM*	15.8%
